This passage reports Potency results from PubChem BioAssay (NCATS).

Records with an inconclusive call do not appear. The source made the active and inactive calls. Calls follow the shape of the dose curve; as a rule, active = well fitted inhibition curve with a large enough effect; inconclusive = small, poorly fitted or top-dose-only effect; inactive = flat fitted curve, though single readings scatter.

Common to all, as to test: qHTS profiling for inhibitors of Plasmodium falciparum proliferation (AID 504749); also: nearly all actives have a fitted effect of over 60% in size
Common to all, as to conditions: P. falciparum in erythrocytes, SYBR Green DNA, 72 h; series mostly up to 28.7 µM

Experiment [1] concerns N140. The method, boiled down:
(§1)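 Fluorescence of SYBR Green-bound parasite DNA, read at 485/535 nm, served as the growth measure. Infected erythrocytes were cultured with compound 72 h; artemisinin (0.29 uM) and DMSO wells defined the normalization range.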

The subject of experiment [2] is P93_24. The method, boiled down:
as §1

The test system of experiment [3] is P94_40. The method, boiled down:
as §1

Experiment [4] concerns PAD. The method, boiled down: as §1
For experiment [5], the system named is PC15. In short, it runs like this: as §1
Experiment [6] concerns PC26. In short, it runs like this:
as §1

In experiment [7] the test system is PC49. In short, it runs like this:
as §1

Experiment [8] has as its system SC27B. The method, boiled down: as §1
In experiment [9] the test system is TAB109. In short, it runs like this:
as §1

The test system of experiment [10] is TAB113. The method, boiled down: as §1
Potency is read from the fitted curve at half-maximal effect.

As to `O=C(O)[C@H](O)[C@@H](O)[C@H](O)[C@H](O)CO`, the Potency result in [1], in [2], in experiment [3], in [4], in [5] and in experiment [6] was “inactive” each time. Besides, the Potency entry in experiment [7], in experiment [8], in experiment [9] and in [10] was “inactive” in each case.
With `c1ccc2sc(SSc3nc4ccccc4s3)nc2c1`, the Potency entry in experiment [1], in experiment [2], in experiment [3], in experiment [4], in [5] and in experiment [6] was “inactive” each time. Also, the Potency result in experiment [7], in experiment [8], in [9] and in experiment [10] was “inactive” throughout.
As for `CC(C(=O)O)c1ccc2c(c1)[nH]c1ccc(Cl)cc12` (stereo unspecified), the Potency entry in [1], in experiment [2], in experiment [3], in [4], in experiment [5] and in experiment [6] was “inactive” each time. For the same molecule, the Potency result in [7], in [8], in experiment [9] and in experiment [10] was “inactive” in each case.
In the case of `CN1CCN(c2cc3c(nn2)Oc2ccccc2N3C)CC1`, the Potency entry in [1], in [2], in experiment [3], in [4], in experiment [5] and in experiment [6] was “inactive” in each case. Besides, the Potency entry in experiment [7], in experiment [8], in experiment [9] and in experiment [10] was “inactive” each time.
As for `O=c1[nH]c2ccccc2n1CCCN1CCN(C(c2ccccc2)c2ccccc2)CC1`, the Potency in experiment [1] was 11.2 µM (active).
As for `O=C(O)[C@H](CC(=O)N1C[C@H]2CCCC[C@H]2C1)Cc1ccccc1`, the Potency entry in [1], in experiment [2], in experiment [3], in experiment [4], in experiment [5] and in experiment [6] was “inactive” throughout. Further, the Potency entry in [7], in experiment [8], in experiment [9] and in experiment [10] was “inactive” in each case.
As for `Nc1ccc(C(=O)O)c(O)c1`, the Potency entry in [1], in [2], in experiment [3], in experiment [4], in experiment [5] and in experiment [6] was “inactive” in each case. Also, the Potency entry in experiment [7], in [8], in [9] and in experiment [10] was “inactive” in each case.
As for `O=C(O)c1ccccc1Nc1cccc(C(F)(F)F)c1`, the Potency result in experiment [1], in experiment [2], in [3], in [4], in experiment [5] and in [6] was “inactive” throughout. Further, the Potency result in [7], in [8], in experiment [9] and in experiment [10] was “inactive” each time.
Regarding `CC1(C)C[C@@H]1C(=O)N/C(=C\CCCCSC[C@H](N)C(=O)O)C(=O)O`, the Potency entry in [1], in experiment [2], in experiment [3], in experiment [4], in [5] and in experiment [6] was “inactive” throughout. Further, the Potency result in experiment [7], in experiment [8], in experiment [9] and in experiment [10] was “inactive” throughout.
On to `Cc1ccccc1CNc1ncnc2c1ncn2C1OC(CO)C(O)C1O` (stereo unspecified), for which the Potency entry in experiment [1], in experiment [2], in experiment [3], in experiment [4], in [5] and in experiment [6] was “inactive” throughout. Moreover, the Potency entry in experiment [7], in experiment [8], in experiment [9] and in experiment [10] was “inactive” throughout.
Regarding `Cc1ccc(C(=O)c2ccc(CC(=O)O)n2C)cc1`, the Potency result in experiment [1], in experiment [2], in experiment [3], in experiment [4], in experiment [5] and in [6] was “inactive” in each case. The Potency entry in [7], in experiment [8], in experiment [9] and in experiment [10] was “inactive” throughout.
As to `Oc1c(Br)cc(Br)c2cccnc12`, the Potency entry in [1], in experiment [2], in [3], in experiment [4], in experiment [5] and in [6] was “inactive” in each case. The Potency entry in experiment [7], in [8] and in [9] was “inactive” each time.
Consider `O=C(O)COc1ccc(C(=O)c2cccs2)c(Cl)c1Cl`, for which the Potency entry in experiment [1], in experiment [2], in experiment [3], in experiment [4], in [5] and in experiment [6] was “inactive” throughout. Also, the Potency entry in experiment [7], in experiment [8], in experiment [9] and in experiment [10] was “inactive” throughout.
Regarding `CCOC(=O)c1ccccc1O`, the Potency entry in experiment [1], in experiment [2], in experiment [3], in experiment [4], in [5] and in experiment [6] was “inactive” each time. Besides, the Potency entry in [7], in [8], in experiment [9] and in experiment [10] was “inactive” each time.
Turning to `COc1ccc(-c2cc(=S)ss2)cc1`, the Potency result in experiment [1], in [5], in experiment [6], in experiment [7] and in experiment [9] was “inactive” in each case.
As for `O=C1CN(/N=C/c2ccc(-c3ccc([N+](=O)[O-])cc3)o2)C(=O)N1`, the Potency result in experiment [1], in experiment [3], in experiment [4], in [5], in experiment [8] and in experiment [9] was “inactive” in each case. Moreover, the Potency entry in experiment [10] is “inactive”.
For `COC(=O)C1=C(C)NC(C)=C(C(=O)OCC(C)C)C1c1ccccc1[N+](=O)[O-]` (stereo unspecified), the Potency in [2] is 10 µM (active); in experiment [9], 8.91 µM (active).
As to `C[S+](CC[C@H](N)C(=O)O)C[C@H]1O[C@@H](n2cnc3c(N)ncnc32)[C@H](O)[C@@H]1O` (stereo partly specified), the Potency in [1] was 1 µM (active). The Potency result in experiment [5], in experiment [6], in [7] and in experiment [8] was “inactive” throughout.
On to `CCCSc1ccc2nc(NC(=O)OC)[nH]c2c1`, for which the Potency result in [1], in experiment [2], in [4], in experiment [5], in experiment [6] and in experiment [7] was “inactive” each time. Further, the Potency result in experiment [8], in experiment [9] and in experiment [10] was “inactive” throughout.
For `Nc1cc(-c2ccncc2)c[nH]c1=O`, the Potency entry in [1], in experiment [2], in experiment [3], in experiment [4], in experiment [5] and in [7] was “inactive” throughout. For the same molecule, the Potency result in [8], in [9] and in experiment [10] was “inactive” in each case.
Consider `CC(N)C(=O)OC(C)(C)Cc1ccc(Cl)cc1` (stereo unspecified), for which the Potency entry in [4] is “inactive”.
As for `O=C(CCN1CCN(CCO)CC1)N1c2ccccc2Sc2ccc(C(F)(F)F)cc21`, the Potency in experiment [1] and in [2] was 12.6 µM (active) in each case. Moreover, the Potency entry in experiment [4], in [8] and in experiment [10] was “inactive” each time.
In the case of `Nc1ccc(O)c(C(=O)O)c1`, the Potency result in experiment [1], in experiment [3], in [4], in [5], in [6] and in experiment [7] was “inactive” each time. For the same molecule, the Potency result in experiment [8], in [9] and in experiment [10] was “inactive” throughout.
On to `C#C[C@]1(O)CC[C@H]2[C@@H]3CCc4cc(O)ccc4[C@H]3CC[C@@]21C`, for which the Potency result in experiment [1], in experiment [2], in experiment [3], in [4], in experiment [5] and in experiment [6] was “inactive” throughout. Further, the Potency entry in [7], in experiment [8], in experiment [9] and in [10] was “inactive” in each case.
For the molecule `O=C(Nc1ccc(C(=O)O)c(O)c1)c1ccccc1`, the Potency result in [1], in experiment [3], in experiment [4], in experiment [5], in experiment [6] and in [7] was “inactive” each time. The Potency result in experiment [8], in experiment [9] and in experiment [10] was “inactive” throughout.
`Clc1ccccc1-c1nc(-c2ccncc2)no1`: the Potency entry in experiment [3], in experiment [6], in experiment [7], in [8] and in experiment [10] was “inactive” each time.
